Results on six sequences are retold here after PMC11006913.

Assay in all cases: PBM; 200 nM protein, PBS
Holding throughout (conditions): dsDNA, one strand shown

In assay [1] the target is HOXB4 (Homo sapiens, UniProt P17483 148-234).
Assay [2] has as its target HOXA4 (Homo sapiens, UniProt Q00056 201-287, W262R).
The target in assay [3] is ALX4 (Homo sapiens, UniProt Q9H161 200-286).
Assay [4] addresses PRRX1 (Homo sapiens, UniProt P54821 80-166, F113S).
Assay [5] deals with ALX4 (Homo sapiens, UniProt Q9H161 200-286, Q225E).
Assay [6] has as its target HOXA4 (Homo sapiens, UniProt Q00056 201-287, R217L).
Assay [7] concerns the target HOXB4 (Homo sapiens, UniProt P17483 148-234, V174I).
Assay [8] concerns the target ALX3 (Homo sapiens, UniProt O95076 139-225, N203Q).
The target of assay [9] is HOXA4 (Homo sapiens, UniProt Q00056 201-287).
Assay [10] addresses ALX3 (Homo sapiens, UniProt O95076 139-225).
Assay [11] addresses ALX3 (Homo sapiens, UniProt O95076 139-225, L168Q).
For assay [12], the target named is ALX3 (Homo sapiens, UniProt O95076 139-225, L168V).
In assay [13] the target is HOXA4 (Homo sapiens, UniProt Q00056 201-287, W262F).
Assay [14] concerns the target ALX3 (Homo sapiens, UniProt O95076 139-225, N203S).
Assay [15] deals with PRRX1 (Homo sapiens, UniProt P54821 80-166).
Assay [16] concerns the target HOXA2 (Homo sapiens, UniProt O43364 129-215, R185T).
Assay [17] concerns the target HOXA2 (Homo sapiens, UniProt O43364 129-215, R185K).
Assay [18] deals with VAX1 (Homo sapiens, UniProt Q5SQQ9 86-172).
Assay [19] deals with VAX1 (Homo sapiens, UniProt Q5SQQ9 86-172, T142I).
The target in assay [20] is HOXA2 (Homo sapiens, UniProt O43364 129-215, Y150S).
Assay [21] deals with HOXA2 (Homo sapiens, UniProt O43364 129-215).
In assay [22] the target is VAX1 (Homo sapiens, UniProt Q5SQQ9 86-172, K157R).
For assay [23], the target named is HOXA7 (Homo sapiens, UniProt P31268 116-202).
Another assay concerns the target T1, VENTX (Homo sapiens, UniProt O95231 78-163, Y115F).
T1 sequence: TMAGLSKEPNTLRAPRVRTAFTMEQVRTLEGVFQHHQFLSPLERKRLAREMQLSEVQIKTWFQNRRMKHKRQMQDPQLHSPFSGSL

In assay [24] the target is HOXB6 (Homo sapiens, UniProt P17509 132-218, K202E).
In assay [25] the target is HOXA7 (Homo sapiens, UniProt P31268 116-202, W177C).
For assay [26], the target named is HOXB6 (Homo sapiens, UniProt P17509 132-218).
The target of assay [27] is ALX1 (Homo sapiens, UniProt Q15699 118-204, L144V).
Assay [28] addresses ALX1 (Homo sapiens, UniProt Q15699 118-204, L144R).
Assay [29] deals with ALX1 (Homo sapiens, UniProt Q15699 118-204).
Sequence of ALX1 (Homo sapiens, UniProt Q15699 118-204) (Q15699 118-204): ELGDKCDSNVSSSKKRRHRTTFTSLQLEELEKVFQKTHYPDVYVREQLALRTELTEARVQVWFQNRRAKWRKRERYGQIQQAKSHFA

Sequence of HOXB4 (Homo sapiens, UniProt P17483 148-234, V174I) (P17483 148-234 V174I): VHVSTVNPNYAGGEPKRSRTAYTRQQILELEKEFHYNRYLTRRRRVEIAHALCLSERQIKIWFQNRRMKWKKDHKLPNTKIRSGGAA
Sequence of HOXA4 (Homo sapiens, UniProt Q00056 201-287) (Q00056 201-287): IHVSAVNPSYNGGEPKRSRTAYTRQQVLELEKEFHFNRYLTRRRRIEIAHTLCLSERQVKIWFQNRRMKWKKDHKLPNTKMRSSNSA
Sequence of HOXA4 (Homo sapiens, UniProt Q00056 201-287, R217L) (Q00056 201-287 R217L): as the sequence (Q00056 201-287) above, with R17L counted along it
Sequence of HOXA4 (Homo sapiens, UniProt Q00056 201-287, W262R) (Q00056 201-287 W262R): as the sequence (Q00056 201-287) above, with W62R counted along it
Sequence of HOXA4 (Homo sapiens, UniProt Q00056 201-287, W262F) (Q00056 201-287 W262F): as the sequence (Q00056 201-287) above, with W62F counted along it
Sequence of HOXB4 (Homo sapiens, UniProt P17483 148-234) (P17483 148-234): as the sequence (P17483 148-234 V174I) above, with I27V counted along it
Sequence of HOXA7 (Homo sapiens, UniProt P31268 116-202, W177C) (P31268 116-202 W177C): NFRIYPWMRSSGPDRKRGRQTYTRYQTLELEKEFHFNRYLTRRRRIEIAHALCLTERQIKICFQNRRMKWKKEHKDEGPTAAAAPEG
Sequence of HOXA7 (Homo sapiens, UniProt P31268 116-202) (P31268 116-202): as the sequence (P31268 116-202 W177C) above, with C62W counted along it
Sequence of HOXA2 (Homo sapiens, UniProt O43364 129-215, R185K) (O43364 129-215 R185K): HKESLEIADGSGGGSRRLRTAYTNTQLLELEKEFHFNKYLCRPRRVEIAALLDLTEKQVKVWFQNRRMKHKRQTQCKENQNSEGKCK
Sequence of VAX1 (Homo sapiens, UniProt Q5SQQ9 86-172, K157R) (Q5SQQ9 86-172 K157R): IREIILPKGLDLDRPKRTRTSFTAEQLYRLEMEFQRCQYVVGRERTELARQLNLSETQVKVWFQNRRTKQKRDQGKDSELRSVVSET
Sequence of HOXA2 (Homo sapiens, UniProt O43364 129-215) (O43364 129-215): as the sequence (O43364 129-215 R185K) above, with K57R counted along it
Sequence of HOXA2 (Homo sapiens, UniProt O43364 129-215, R185T) (O43364 129-215 R185T): as the sequence (O43364 129-215 R185K) above, with K57T counted along it
Sequence of VAX1 (Homo sapiens, UniProt Q5SQQ9 86-172, T142I) (Q5SQQ9 86-172 T142I): as the sequence (Q5SQQ9 86-172 K157R) above, with T57I, R72K counted along it
Sequence of HOXA2 (Homo sapiens, UniProt O43364 129-215, Y150S) (O43364 129-215 Y150S): as the sequence (O43364 129-215 R185K) above, with Y22S, K57R counted along it
Sequence of VAX1 (Homo sapiens, UniProt Q5SQQ9 86-172) (Q5SQQ9 86-172): as the sequence (Q5SQQ9 86-172 K157R) above, with R72K counted along it
Sequence of HOXB6 (Homo sapiens, UniProt P17509 132-218) (P17509 132-218): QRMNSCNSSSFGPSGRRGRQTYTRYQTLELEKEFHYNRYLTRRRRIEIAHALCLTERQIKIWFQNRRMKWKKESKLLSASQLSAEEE
Sequence of HOXB6 (Homo sapiens, UniProt P17509 132-218, K202E) (P17509 132-218 K202E): as the sequence (P17509 132-218) above, with K71E counted along it
Sequence of ALX1 (Homo sapiens, UniProt Q15699 118-204, L144V) (Q15699 118-204 L144V): as the sequence (Q15699 118-204) above, with L27V counted along it
Sequence of PRRX1 (Homo sapiens, UniProt P54821 80-166, F113S) (P54821 80-166 F113S): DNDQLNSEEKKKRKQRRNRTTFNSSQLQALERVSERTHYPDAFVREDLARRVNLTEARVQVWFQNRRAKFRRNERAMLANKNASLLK
Sequence of ALX3 (Homo sapiens, UniProt O95076 139-225, L168V) (O95076 139-225 L168V): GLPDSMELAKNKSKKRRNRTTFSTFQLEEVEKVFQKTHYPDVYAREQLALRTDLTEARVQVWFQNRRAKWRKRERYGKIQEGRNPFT
Sequence of ALX4 (Homo sapiens, UniProt Q9H161 200-286, Q225E) (Q9H161 200-286 Q225E): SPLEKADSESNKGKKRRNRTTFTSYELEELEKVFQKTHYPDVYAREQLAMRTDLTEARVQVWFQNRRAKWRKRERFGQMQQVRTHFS
Sequence of ALX3 (Homo sapiens, UniProt O95076 139-225, N203S) (O95076 139-225 N203S): as the sequence (O95076 139-225 L168V) above, with V30L, N65S counted along it
Sequence of ALX3 (Homo sapiens, UniProt O95076 139-225) (O95076 139-225): as the sequence (O95076 139-225 L168V) above, with V30L counted along it
Sequence of PRRX1 (Homo sapiens, UniProt P54821 80-166) (P54821 80-166): as the sequence (P54821 80-166 F113S) above, with S34F counted along it
Sequence of ALX3 (Homo sapiens, UniProt O95076 139-225, L168Q) (O95076 139-225 L168Q): as the sequence (O95076 139-225 L168V) above, with V30Q counted along it
Sequence of ALX4 (Homo sapiens, UniProt Q9H161 200-286) (Q9H161 200-286): as the sequence (Q9H161 200-286 Q225E) above, with E26Q counted along it
Sequence of ALX3 (Homo sapiens, UniProt O95076 139-225, N203Q) (O95076 139-225 N203Q): as the sequence (O95076 139-225 L168V) above, with V30L, N65Q counted along it
Sequence of ALX1 (Homo sapiens, UniProt Q15699 118-204, L144R) (Q15699 118-204 L144R): as the sequence (Q15699 118-204) above, with L27R counted along it

With CCCTTGCG, the binding signal was 7.39 upbm affinity estimate (log intensity, higher = more binding, comparable within an allelic series) in the assay with HOXB4 [1]; 9.76 upbm affinity estimate (log intensity, higher = more binding, comparable within an allelic series) in the assay with HOXA4 [2]; 7.92 upbm affinity estimate (log intensity, higher = more binding, comparable within an allelic series) in the assay with ALX4 [3]; 9.08 upbm affinity estimate (log intensity, higher = more binding, comparable within an allelic series) with PRRX1 [4]; 7.92 upbm affinity estimate (log intensity, higher = more binding, comparable within an allelic series) with ALX4 [5]; 9.77 upbm affinity estimate (log intensity, higher = more binding, comparable within an allelic series) with HOXA4 [6]. Besides, the binding signal in the assay with HOXB4 [7] is 7.32 upbm affinity estimate (log intensity, higher = more binding, comparable within an allelic series); in the assay with ALX3 [8], 7.69 upbm affinity estimate (log intensity, higher = more binding, comparable within an allelic series); with HOXA4 [9] it was 9.61 upbm affinity estimate (log intensity, higher = more binding, comparable within an allelic series); with ALX3 [10], 7.65 upbm affinity estimate (log intensity, higher = more binding, comparable within an allelic series); with ALX3 [11], 7.59 upbm affinity estimate (log intensity, higher = more binding, comparable within an allelic series); with ALX3 [12], 7.6 upbm affinity estimate (log intensity, higher = more binding, comparable within an allelic series). For the same sequence, the binding signal with HOXA4 [13] was 9.81 upbm affinity estimate (log intensity, higher = more binding, comparable within an allelic series); with ALX3 [14], 7.67 upbm affinity estimate (log intensity, higher = more binding, comparable within an allelic series); with PRRX1 [15], 9.11 upbm affinity estimate (log intensity, higher = more binding, comparable within an allelic series).

On to CATCATTA, for which the binding signal is 13.4 upbm affinity estimate (log intensity, higher = more binding, comparable within an allelic series) with HOXB4 [1]; 10.8 upbm affinity estimate (log intensity, higher = more binding, comparable within an allelic series) in the assay with HOXA4 [2]; 12.5 upbm affinity estimate (log intensity, higher = more binding, comparable within an allelic series) in the assay with HOXA2 [16]; 12.3 upbm affinity estimate (log intensity, higher = more binding, comparable within an allelic series) with HOXA4 [6]; 14 upbm affinity estimate (log intensity, higher = more binding, comparable within an allelic series) with HOXB4 [7]; 13.2 upbm affinity estimate (log intensity, higher = more binding, comparable within an allelic series) in the assay with HOXA2 [17]. In addition, the binding signal is 14 upbm affinity estimate (log intensity, higher = more binding, comparable within an allelic series) with HOXA4 [9]; 12.9 upbm affinity estimate (log intensity, higher = more binding, comparable within an allelic series) with VAX1 [18]; 12.8 upbm affinity estimate (log intensity, higher = more binding, comparable within an allelic series) with VAX1 [19]; 11 upbm affinity estimate (log intensity, higher = more binding, comparable within an allelic series) in the assay with HOXA2 [20]; 11.8 upbm affinity estimate (log intensity, higher = more binding, comparable within an allelic series) in the assay with HOXA4 [13]; 12.3 upbm affinity estimate (log intensity, higher = more binding, comparable within an allelic series) with HOXA2 [21]. The binding signal with VAX1 [22] is 12.7 upbm affinity estimate (log intensity, higher = more binding, comparable within an allelic series).

For the sequence TAATGACA, the binding signal with HOXB4 [1] is 13 upbm affinity estimate (log intensity, higher = more binding, comparable within an allelic series); with HOXA4 [2] it was 10.6 upbm affinity estimate (log intensity, higher = more binding, comparable within an allelic series); in the assay with HOXA7 [23], 11.2 upbm affinity estimate (log intensity, higher = more binding, comparable within an allelic series); with VENTX, 11.5 upbm affinity estimate (log intensity, higher = more binding, comparable within an allelic series); with HOXB6 [24], 10 upbm affinity estimate (log intensity, higher = more binding, comparable within an allelic series); with HOXA2 [16], 12.6 upbm affinity estimate (log intensity, higher = more binding, comparable within an allelic series). For the same sequence, the binding signal is 12.2 upbm affinity estimate (log intensity, higher = more binding, comparable within an allelic series) with HOXA4 [6]; 13.7 upbm affinity estimate (log intensity, higher = more binding, comparable within an allelic series) in the assay with HOXB4 [7]; 13.4 upbm affinity estimate (log intensity, higher = more binding, comparable within an allelic series) in the assay with HOXA2 [17]; 13.8 upbm affinity estimate (log intensity, higher = more binding, comparable within an allelic series) with HOXA4 [9]; 12.8 upbm affinity estimate (log intensity, higher = more binding, comparable within an allelic series) with VAX1 [18]; 12.7 upbm affinity estimate (log intensity, higher = more binding, comparable within an allelic series) in the assay with VAX1 [19]. Besides, the binding signal is 11 upbm affinity estimate (log intensity, higher = more binding, comparable within an allelic series) with HOXA2 [20]; 8.98 upbm affinity estimate (log intensity, higher = more binding, comparable within an allelic series) with HOXA7 [25]; 11.7 upbm affinity estimate (log intensity, higher = more binding, comparable within an allelic series) in the assay with HOXA4 [13]; 12.5 upbm affinity estimate (log intensity, higher = more binding, comparable within an allelic series) in the assay with HOXA2 [21]; 12.5 upbm affinity estimate (log intensity, higher = more binding, comparable within an allelic series) with VAX1 [22]; 11.7 upbm affinity estimate (log intensity, higher = more binding, comparable within an allelic series) with HOXB6 [26].

As to CGGCAGAG, the binding signal was 7.39 upbm affinity estimate (log intensity, higher = more binding, comparable within an allelic series) in the assay with HOXB4 [1]; 8.53 upbm affinity estimate (log intensity, higher = more binding, comparable within an allelic series) in the assay with HOXA7 [23]; 7.51 upbm affinity estimate (log intensity, higher = more binding, comparable within an allelic series) with HOXB4 [7]; 8.39 upbm affinity estimate (log intensity, higher = more binding, comparable within an allelic series) with HOXA7 [25].

For ACCGTGCC, the binding signal in the assay with HOXB4 [1] was 7.42 upbm affinity estimate (log intensity, higher = more binding, comparable within an allelic series); in the assay with HOXA7 [23], 8.5 upbm affinity estimate (log intensity, higher = more binding, comparable within an allelic series); with HOXB4 [7], 7.71 upbm affinity estimate (log intensity, higher = more binding, comparable within an allelic series); with HOXA7 [25], 8.5 upbm affinity estimate (log intensity, higher = more binding, comparable within an allelic series).

For GGCCCCCA, the binding signal is 7.76 upbm affinity estimate (log intensity, higher = more binding, comparable within an allelic series) with HOXB4 [1]; 9.68 upbm affinity estimate (log intensity, higher = more binding, comparable within an allelic series) with HOXA4 [2]; 9.68 upbm affinity estimate (log intensity, higher = more binding, comparable within an allelic series) with HOXA4 [6]; 7.77 upbm affinity estimate (log intensity, higher = more binding, comparable within an allelic series) with HOXB4 [7]; 6.64 upbm affinity estimate (log intensity, higher = more binding, comparable within an allelic series) with ALX1 [27]; 6.56 upbm affinity estimate (log intensity, higher = more binding, comparable within an allelic series) with ALX1 [28]. Moreover, the binding signal with HOXA4 [9] is 9.71 upbm affinity estimate (log intensity, higher = more binding, comparable within an allelic series); with ALX1 [29], 6.65 upbm affinity estimate (log intensity, higher = more binding, comparable within an allelic series); in the assay with HOXA4 [13], 9.82 upbm affinity estimate (log intensity, higher = more binding, comparable within an allelic series).
